According to PubChem BioAssay (Tox21):
Activity calls are given as the source filed them. Calls come from the whole dose curve.

Test: qHTS assay to identify small molecule agonists of the sonic hedgehog signaling (Shh) pathway (AID 1259368);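 note: NIH/3T3-derived 3T3Gli1-Luc cells carrying a stable Gli1-driven firefly luciferase reporter; nearly all actives have a fitted effect of over 15% in size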
Settings: NIH/3T3 Gli1-Luc reporter, luciferase, 24 h; series mostly up to 92.4 µM
Text: National Center for Advancing Translational Sciences [NCATS]
NIH Chemical Genomics Center [NCGC]
U.S. Environmental Protection Agency [EPA]
National Institutes of Environmental Health Sciences [NIEHS]
National Toxicology Program [NTP]
The sonic hedgehog (Shh) pathway is essential for normal embryonic development. Dysregulation of the Shh pathway can cause severe developmental defects in organs. Therefore chemicals that interfere with the pathway are potential developmental toxicants. A cell line designated 3T3Gli1-Luc (DMB/OARSA/CFSAN/FDA, Laurel, MD), a NIH/3T3 derived clone containing stably integrated Gli1-Luc reporter is used to detect chemical interference of the Shh pathway, by changes in the expression of the firefly Luc gene under the control of the Gli1 transcriptional response element. This cell line was used to screen Tox21 libraries for identifying and prioritizing the potential developmental toxicants that interfere Shh pathway.
3T3 Gli1-Luc cells were dispensed at 2,000 per well in 5uL of culture medium into white solid bottom 1536-well plates (Greiner Bio-One, Monroe, NC) using a Multidrop Combi (Thermo Scientific, Waltham, MA) dispenser. The assay plates were incubated at 37 C and 5% CO2 for 4hr, and then 23nL of compounds dissolved in DMSO and positive control were transferred using a Pintool station (Wako, San Diego, CA). The assay plates were incubated at 37C and 5% CO2 for 24hr. For luciferase read, 4uL of Amplite Luciferase reporter gene assay reagent (AAT Bioquest, Inc. Sunnyvale, CA) was added to each well of the assay plates using Flying Reagent Dispenser (FRD, Aurora Discovery, San Diego, CA) and incubated at room temperature for 30min. The luminescence signal was measured using a ViewLux plate reader (Perkin Elmer, Shelton, CT).
For `CC(C)(O)C(Cl)(Cl)Cl`, the outcome was “inactive”.
With `COc1cccc(C=O)c1` the outcome was “inactive”.
With `CCOP(=S)(OCC)SCCl` the outcome was “inactive”.
In the case of `COC(=O)c1ccccc1CS(=O)(=O)NC(=O)Nc1nc(OC)cc(OC)n1`, the outcome is reported as “inactive”.
In the case of `N[C@@H]1C[C@H]1c1ccccc1`, the outcome is reported as “inactive”.
For `CNC(=O)Oc1cc(C)c(N(C)C)c(C)c1`, the outcome was “inactive”.
In the case of `CC[C@@H](CO)NC(=O)[C@@H]1C=C2c3cccc4[nH]cc(c34)C[C@H]2N(C)C1`, the outcome is reported as “inactive”.
For `CCOC(=O)NC(C)(C)Cc1ccc(Cl)cc1`, the outcome was “inactive”.
With `CCOC(=O)CCl` the outcome was “inactive”.
In the case of `CN(C)CCc1c[nH]c2cccc(OP(=O)(O)O)c12`, the outcome is reported as “inactive”.
In the case of `O=[N+]([O-])CCO`, the outcome is reported as “inactive”.
In the case of `COc1ccc2c(C(=O)c3ccc(Cl)cc3)c(C)n(CC(=O)O)c2c1`, the outcome is reported as “inactive”.
In the case of `CC(C)[C@]12CC(=O)[C@H](C)[C@H]1C2`, the outcome is reported as “inactive”.
With `Oc1ccc2c3c1O[C@H]1[C@@H](O)C=C[C@H]4[C@@H](C2)NCC[C@@]341` the outcome was “inactive”.
For `CCN[C@H](C)Cc1cccc(C(F)(F)F)c1`, the outcome was “inactive”.
With `NNCc1ccccc1` the outcome was “inactive”.
With `CON(C)C(=O)Nc1ccc(Br)cc1` the outcome was “inactive”.
With `COP(=O)(O)OC` the outcome was “inactive”.
With `CCNP(=S)(OC)O/C(C)=C/C(=O)OC(C)C` (stereo not given) the outcome was “inactive”.
In the case of `BrCc1ccc(Br)cc1`, the outcome is reported as “inactive”.
With `Oc1ccc(Cc2ccc(O)cc2)cc1` the outcome was “inactive”.
In the case of `ClCCCCl`, the outcome is reported as “inactive”.
In the case of `CN(CCO)CCO`, the outcome is reported as “inactive”.
With `CON(C)C(=O)Nc1ccc(Br)c(Cl)c1` the outcome was “inactive”.
In the case of `ClCCCCCCCl`, the outcome is reported as “inactive”.
With `CCOC(=O)Nc1cccc(OC(=O)Nc2ccccc2)c1` the outcome was “inactive”.
In the case of `CCCCCCCC(=O)Cl`, the outcome is reported as “inactive”.
In the case of `C[C@H](N)C(=O)c1ccccc1`, the outcome is reported as “inactive”.
For `BrCCc1ccccc1`, the outcome was “inactive”.
In the case of `CN1C(=O)COc2c(C(=O)NC3CN4CCC3CC4)cc(Cl)cc21` (stereo not given), the outcome is reported as “inactive”.
In the case of `CCC(=O)OC1(c2ccccc2)CCN(C)CC1`, the outcome is reported as “inactive”.
In the case of `CC(C)(N)Cc1ccc(Cl)cc1`, the outcome is reported as “inactive”.
For `C#CC(C)(C)O`, the outcome was “inactive”.
With `NNC(N)=O` the outcome was “inactive”.
With `O=C(Cl)CCl` the outcome was “inactive”.
For `CCC1(c2ccccc2)C(=O)N(COC)C(=O)N(COC)C1=O`, the outcome was “inactive”.
For `ClCCN1CCCC1`, the outcome was “inactive”.
In the case of `N#CN`, the outcome is reported as “inactive”.
In the case of `CC(C)[N+](C)(CCC(C(N)=O)(c1ccccc1)c1ccccc1)C(C)C`, the outcome is reported as “inactive”.
With `CC(Cc1ccccc1)NCCCCl` (stereo not given) the outcome was “inactive”.
